Assay [1] in a line: qHTS assay for small molecule antagonists of peroxisome proliferator-activated receptor delta signaling (AID 588535; active means well fitted inhibition curve with a large enough effect in the signal ratio, with a control signal flat, not every such curve was filed as active; the % refers to the signal ratio;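 on max response: cells co-treated with a PPAR-delta agonist as stimulator during compound exposure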). To be noted: HEK293T PPARd-UAS-bla, beta-lactamase FRET ratio, 18 h; 460 nm channel. In outline: (§1)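 Antagonist-mode qHTS using GeneBLAzer PPAR-delta-UAS-bla HEK293T cells; compound exposure 18 hrs at 37 C over a titration. Ratiometric CCF4 fluorescence at 460/530 nm; concentration-response points fitted to the Hill equation.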

Assay [2] has as its target Peroxisome proliferator-activated receptor delta (Homo sapiens) (UniProt Q03181). The description is as above. The conditions noted are these: HEK293T PPARd-UAS-bla, beta-lactamase FRET ratio, 18 h; series mostly up to 76.7 µM. The gist of the method:
as §1

Assay [3] deals with Peroxisome proliferator-activated receptor gamma (Homo sapiens) (UniProt P37231). In words: qHTS assay for small molecule agonists of peroxisome proliferator-activated receptor gamma signaling (AID 588536; active means well fitted curve in the direction sought with a large enough effect in the signal ratio, with a control signal flat, not every such curve was filed as active; the % refers to the signal ratio). The conditions noted are these: HEK293 PPARg-UAS-bla, beta-lactamase ratio, 16 h, percent of rosiglitazone response, DMSO as zero; series mostly up to 76.7 µM. In outline: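 Beta-lactamase reporter read-out: CCF4 fluorescence (ex 405, em 460/530 nm) after 2 h at RT. HEK293 GeneBLAzer cells were treated for 16 h at 37 C. Hill fits gave EC50 and efficacy versus 2 uM rosiglitazone (100%) and DMSO (0%).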
Chain of Peroxisome proliferator-activated receptor gamma (Homo sapiens) (P37231 whole entry, looked up): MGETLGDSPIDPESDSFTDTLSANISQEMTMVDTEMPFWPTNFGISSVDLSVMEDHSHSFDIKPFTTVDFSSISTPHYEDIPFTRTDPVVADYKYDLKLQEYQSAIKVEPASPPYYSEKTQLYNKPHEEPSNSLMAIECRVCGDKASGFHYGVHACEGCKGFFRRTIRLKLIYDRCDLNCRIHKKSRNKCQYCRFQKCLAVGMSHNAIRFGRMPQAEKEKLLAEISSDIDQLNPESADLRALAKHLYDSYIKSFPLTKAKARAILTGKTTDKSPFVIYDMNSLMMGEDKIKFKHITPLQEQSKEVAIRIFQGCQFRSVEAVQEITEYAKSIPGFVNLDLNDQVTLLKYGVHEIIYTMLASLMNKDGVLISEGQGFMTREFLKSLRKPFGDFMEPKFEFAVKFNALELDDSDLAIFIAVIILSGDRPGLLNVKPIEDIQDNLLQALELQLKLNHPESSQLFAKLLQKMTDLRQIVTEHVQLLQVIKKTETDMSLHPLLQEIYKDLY

Assay [4] concerns the target Vitamin D3 receptor (Homo sapiens) (UniProt P11473). In words: qHTS assay for small molecule antagonists of vitamin D receptor signaling (AID 588541; calls by dose curve;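 further: receptor activated by calcitriol during compound treatment; on the % scale 0 is the no-effect control and ±100 the full control effect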). The conditions noted are these: HEK293T VDR-UAS-bla, beta-lactamase ratio, antagonist mode; series mostly up to 76.7 µM. The gist of the method:
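Antagonist-mode beta-lactamase reporter assay: HEK293T VDR-UAS-bla cells were exposed to titrated compound alongside 1-alpha,25-dihydroxyvitamin D3 at 3 nM final for 16 h. Values were normalized to the 50 nM agonist control and DMSO basal, with IC50 and efficacy from Hill equation fits.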

The target of assay [5] is Thyroid hormone receptor beta (Homo sapiens) (UniProt P10828). In words: qHTS assay for small molecule agonists of thyroid hormone receptor beta signaling (AID 588545; calls by dose curve). To be noted: TR-UAS-bla GripTite HEK 293, beta-lactamase ratio, agonist mode, 18 h; series mostly up to 76.7 µM. In outline:
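Agonist activity was read as beta-lactamase CCF4 fluorescence (405 ex, 460/530 em), scaled between DMSO (0%) and 10 nM T3 (100%), then Hill-fitted for EC50 and efficacy. HEK 293 TR-UAS-bla cells in 2% charcoal/dextran FBS medium were exposed 18 h at 37 C.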

A short description of assay [6]: qHTS assay for environmental chemicals that activate the Aryl hydrocarbon Receptor (AhR) signaling pathway (AID 651777). Further: % of control where 0% means no effect; nearly all actives have a fitted effect of over 15% in size. To be noted: 1A2-DRE human hepatoma cells, luciferase, 24 h; activation: stronger effect = higher value. In outline: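 Measured luciferase activity, read 30 min after One-Glo addition at room temperature, from human hepatoma cells bearing a dioxin response element–CYP1A2 promoter reporter and exposed to compound for 24 hr at 37 C.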

Assay [7] has as its target Peroxisome proliferator-activated receptor alpha (Homo sapiens) (UniProt Q07869). In words: qHTS assay for small molecule agonists of the peroxisome proliferator-activated receptor alpha (PPARalpha) signaling pathway (AID 651778). Further: % of control where 0% means no effect. To be noted: PathHunter PPARalpha complementation, chemiluminescence, 6 h; max response: stronger effect = higher value. The gist of the method:
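Chemiluminescence from complemented enzyme reported PPARalpha activation in cells after 6 hr of compound treatment at 37 C. The detection reagent was incubated for 60 min at room temperature, and compounds were scored as agonists.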

A short description of assay [8]: qHTS assay for small molecule agonists of the antioxidant response element (ARE) signaling pathway measured by Nrf2-dependant transcriptional activity - cell viability counter screen (AID 720653; active means well fitted curve in the direction sought with a large enough effect in the repeat runs; an effect the other way counts as inactive or inconclusive; further: on the % scale 0 is the no-effect control and ±100 the full control effect). The conditions noted are these: ARE-bla HepG2 viability, CellTiter-Glo ATP luminescence, 16 h; max response: stronger effect = lower value. The gist of the method: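 Cytotoxicity counter screen: intracellular ATP quantified by CellTiter-Glo luminescence in the same ARE-bla HepG2 plates, after 16 h compound exposure and a 2 h beta-lactamase substrate step.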

Assay [9] can be described thus: qHTS assay for cell viability of the p53RE-bla HCT-116 cell line (AID 743292). Further: on the % scale 0 is the no-effect control and ±100 the full control effect; nearly all actives have a fitted effect of over 55% in size. To be noted: p53RE-bla HCT-116 viability, ATP luminescence, 16 h; series mostly up to 95 µM. The gist of the method:
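Intracellular ATP of p53RE-bla HCT-116 cells measured by luciferase luminescence following 16 h compound incubation at 37 C; DMSO-only wells served as vehicle controls.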

The nature of assay [10]: qHTS assay for small molecule agonists of retinoid X receptor alpha signaling (AID 588544; calls by dose curve;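 on activation: 0% = DMSO basal wells and 100% = reference agonist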). To be noted: HEK293T RXRa-UAS-bla, beta-lactamase reporter, 18 h; 530 nm emission.
Assay [11] deals with Retinoic acid receptor RXR-alpha (Homo sapiens) (UniProt P19793). Described as above. The conditions noted are these: HEK293T RXRa-UAS-bla, beta-lactamase reporter, 18 h; series mostly up to 76.7 µM.
Chain of Retinoic acid receptor RXR-alpha (Homo sapiens) (P19793 whole entry, looked up): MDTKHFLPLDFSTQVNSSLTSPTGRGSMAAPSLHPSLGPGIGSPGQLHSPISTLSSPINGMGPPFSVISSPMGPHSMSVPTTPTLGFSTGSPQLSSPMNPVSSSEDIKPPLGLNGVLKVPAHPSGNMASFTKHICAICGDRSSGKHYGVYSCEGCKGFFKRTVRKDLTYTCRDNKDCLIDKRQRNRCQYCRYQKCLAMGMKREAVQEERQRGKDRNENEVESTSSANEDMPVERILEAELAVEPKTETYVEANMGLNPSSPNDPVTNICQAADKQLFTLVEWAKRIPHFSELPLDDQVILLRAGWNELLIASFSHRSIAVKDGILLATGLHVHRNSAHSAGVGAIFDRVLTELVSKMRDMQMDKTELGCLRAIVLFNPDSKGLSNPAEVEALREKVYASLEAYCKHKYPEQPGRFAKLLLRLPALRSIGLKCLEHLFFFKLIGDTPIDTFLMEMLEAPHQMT
The nature of assay [12]: qHTS assay for small molecule antagonists of retinoid X receptor alpha signaling (AID 588546; active means well fitted inhibition curve with a large enough effect in the signal ratio, with a control signal flat, not every such curve was filed as active; the % refers to the signal ratio;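 further: cells stimulated with 9-cis-retinoic acid as agonist; on the % scale 0 is the no-effect control and ±100 the full control effect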). The conditions noted are these: HEK293T RXRa-UAS-bla, beta-lactamase ratio, antagonist mode; measured here: W530 green channel, cytotoxicity proxy. In outline:
(§2)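 Beta-lactamase reporter inhibition, read as CCF4 fluorescence ratio (ex 405, em 460/530 nm) after 2 h at RT. HEK293T UAS-bla cells, 2500/well, were stimulated with 9-cis-RA at 500 or 100 nM final alongside test compound for 18 h at 37 C.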

Assay [13] concerns the target Retinoic acid receptor RXR-alpha (Homo sapiens) (UniProt P19793). Described as above. The conditions noted are these: HEK293T RXRa-UAS-bla, beta-lactamase ratio, antagonist mode. The gist of the method: as §2
Assay [14] can be described thus: qHTS assay for small molecule agonists of the antioxidant response element (ARE) signaling pathway measured by Nrf2-dependant transcriptional activity (AID 720636; active means well fitted curve in the direction sought with a large enough effect in the repeat runs; an effect the other way counts as inactive or inconclusive;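 further: HepG2 cells with an ARE-driven luciferase reporter; % of control where 0% means no effect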). To be noted: ARE-luc HepG2, Nrf2 luciferase reporter, 16 h; series mostly up to 92.4 µM. The gist of the method:
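In HepG2 cells engineered with an Nrf2-responsive luciferase gene, ARE induction was quantified as luminescence after 16 hr compound treatment at 37 C.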

The nature of assay [15]: qHTS assay for cell viability of HEK293 cells (AID 743288). Further: on the % scale 0 is the no-effect control and ±100 the full control effect; nearly all actives have a fitted effect of over 50% in size. The conditions noted are these: ATP luminescence (CellTiter-Glo), 18 h; max response: stronger effect = lower value. The gist of the method: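 Readout is luciferase-coupled ATP content (CellTiter-Glo luminescence, 30 min room temperature) as a measure of metabolically competent cells. Parental HEK293 cells were plated 5 h or more before compound addition, then treated 18 h at 37 C.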

In assay [16] the target is Nuclear receptor subfamily 1 group I member 2 (Rattus norvegicus) (UniProt Q9R1A7). In words: qHTS assay for small molecule activators of the rat pregnane X receptor (rPXR) signaling pathway (AID 651751; call rule not given here; further: 0% is about no effect). The conditions noted are these: rPXR reporter cells, luciferase (One-Glo), 24 h.
Chain of Nuclear receptor subfamily 1 group I member 2 (Rattus norvegicus) (Q9R1A7 whole entry, looked up): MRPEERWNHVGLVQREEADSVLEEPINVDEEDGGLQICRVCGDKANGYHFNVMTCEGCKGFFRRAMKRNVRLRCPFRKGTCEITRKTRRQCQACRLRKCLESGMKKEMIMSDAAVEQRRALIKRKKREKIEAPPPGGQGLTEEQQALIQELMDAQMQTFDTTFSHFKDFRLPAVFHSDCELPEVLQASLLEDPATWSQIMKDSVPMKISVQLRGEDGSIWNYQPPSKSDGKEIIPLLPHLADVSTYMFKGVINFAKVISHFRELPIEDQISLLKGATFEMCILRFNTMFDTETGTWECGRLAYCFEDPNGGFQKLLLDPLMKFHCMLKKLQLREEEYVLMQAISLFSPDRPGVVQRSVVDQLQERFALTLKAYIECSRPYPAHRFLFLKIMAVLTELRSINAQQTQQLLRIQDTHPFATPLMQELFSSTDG
The nature of assay [17]: qHTS assay for small molecule activators of the human pregnane X receptor (PXR) signaling pathway (AID 720659; call rule not given here; further: 0% is about no effect). To be noted: DPX-2 HepG2 CYP3A4-luciferase, 24 h; series mostly up to 92.3 µM.
The target of assay [18] is Thyroid hormone receptor beta (Homo sapiens) (UniProt P10828). In words: qHTS assay for small molecule antagonists of thyroid hormone receptor beta signaling (AID 588547; active means well fitted inhibition curve with a large enough effect in the signal ratio, with a control signal flat, not every such curve was filed as active; the % refers to the signal ratio;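 further: cells stimulated with 0.4 nM T3 agonist during compound exposure; on the % scale 0 is the no-effect control and ±100 the full control effect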). The conditions noted are these: TR-UAS-bla HEK293, beta-lactamase ratio, antagonist mode, 18 h. In outline:
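Inhibition of T3-driven (0.4nM final) beta-lactamase reporter activity was measured over 0.59 nM to 92 uM compound after 18 h at 37 C. The cells were GripTite HEK293 TR-UAS-bla in charcoal/dextran-stripped serum, with CCF4 ratio read-out and IC50 from Hill fits.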

The nature of assay [19]: qHTS assay for small molecule activators of the p53 signaling pathway (AID 651743; active means well fitted activation curve with a large enough effect in the signal ratio, not every such curve was filed as active; the % refers to the signal ratio; further: % of control where 0% means no effect). To be noted: HCT-116 p53RE-bla, beta-lactamase FRET ratio, 16 h; activation: stronger effect = higher value. In outline:
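A beta-lactamase reporter under p53 response element control, stably carried by HCT-116 cells, reported pathway activation. Test compounds were applied for 16 hours at 37 C, and fluorescence was measured 2 hours after adding the B/G FRET substrate.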

The text below walks through data of PubChem BioAssay (NCATS).

Results filed as inconclusive are left out. Active and inactive are the calls of the source. Unless noted, the call rests on the fitted dose curve; in most records, active means well fitted curve in the direction sought with a large enough effect; inconclusive means small, poorly fitted or top-dose-only effect, or another doubt; inactive means no such curve, though single readings can be large; an effect the other way counts as inactive or inconclusive.

Chain of Peroxisome proliferator-activated receptor delta (Homo sapiens) (Q03181 whole entry, looked up): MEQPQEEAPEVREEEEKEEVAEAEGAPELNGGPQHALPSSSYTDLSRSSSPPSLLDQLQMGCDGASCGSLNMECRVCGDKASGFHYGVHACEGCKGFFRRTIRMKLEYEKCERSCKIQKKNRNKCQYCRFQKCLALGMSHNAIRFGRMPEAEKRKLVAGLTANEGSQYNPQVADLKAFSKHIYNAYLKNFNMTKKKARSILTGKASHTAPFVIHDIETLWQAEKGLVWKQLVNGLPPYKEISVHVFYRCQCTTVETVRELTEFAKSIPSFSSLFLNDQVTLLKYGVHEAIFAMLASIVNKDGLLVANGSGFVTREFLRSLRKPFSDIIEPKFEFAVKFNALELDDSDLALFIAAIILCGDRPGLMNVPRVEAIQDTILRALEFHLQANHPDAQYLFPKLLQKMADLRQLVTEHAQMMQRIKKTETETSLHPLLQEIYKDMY
Chain of Vitamin D3 receptor (Homo sapiens) (P11473 whole entry, looked up): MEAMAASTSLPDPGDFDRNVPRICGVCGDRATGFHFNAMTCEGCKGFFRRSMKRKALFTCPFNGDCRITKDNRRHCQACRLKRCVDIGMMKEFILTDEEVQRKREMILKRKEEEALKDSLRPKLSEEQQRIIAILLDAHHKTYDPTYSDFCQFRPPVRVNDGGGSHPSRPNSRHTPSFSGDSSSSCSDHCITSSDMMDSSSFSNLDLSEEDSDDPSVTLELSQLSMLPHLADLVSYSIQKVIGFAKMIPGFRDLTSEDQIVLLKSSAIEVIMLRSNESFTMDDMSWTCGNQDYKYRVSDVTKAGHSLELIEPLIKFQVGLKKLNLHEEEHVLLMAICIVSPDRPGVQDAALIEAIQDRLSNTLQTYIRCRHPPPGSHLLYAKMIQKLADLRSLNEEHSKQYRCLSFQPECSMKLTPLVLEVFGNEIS
Chain of Peroxisome proliferator-activated receptor alpha (Homo sapiens) (Q07869 whole entry, looked up): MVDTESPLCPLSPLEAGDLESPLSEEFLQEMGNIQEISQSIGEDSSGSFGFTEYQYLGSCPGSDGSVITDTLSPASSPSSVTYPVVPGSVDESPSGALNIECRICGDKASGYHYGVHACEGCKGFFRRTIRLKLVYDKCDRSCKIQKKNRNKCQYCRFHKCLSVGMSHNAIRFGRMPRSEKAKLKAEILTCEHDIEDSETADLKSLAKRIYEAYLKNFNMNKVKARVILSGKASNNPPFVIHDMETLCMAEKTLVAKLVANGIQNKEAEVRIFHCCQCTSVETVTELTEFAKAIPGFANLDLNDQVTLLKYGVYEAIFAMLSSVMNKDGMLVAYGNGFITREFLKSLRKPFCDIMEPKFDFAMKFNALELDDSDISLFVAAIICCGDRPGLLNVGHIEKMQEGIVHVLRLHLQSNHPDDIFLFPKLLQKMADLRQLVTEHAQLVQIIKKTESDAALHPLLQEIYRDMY
Chain of Thyroid hormone receptor beta (Homo sapiens) (P10828 whole entry, looked up): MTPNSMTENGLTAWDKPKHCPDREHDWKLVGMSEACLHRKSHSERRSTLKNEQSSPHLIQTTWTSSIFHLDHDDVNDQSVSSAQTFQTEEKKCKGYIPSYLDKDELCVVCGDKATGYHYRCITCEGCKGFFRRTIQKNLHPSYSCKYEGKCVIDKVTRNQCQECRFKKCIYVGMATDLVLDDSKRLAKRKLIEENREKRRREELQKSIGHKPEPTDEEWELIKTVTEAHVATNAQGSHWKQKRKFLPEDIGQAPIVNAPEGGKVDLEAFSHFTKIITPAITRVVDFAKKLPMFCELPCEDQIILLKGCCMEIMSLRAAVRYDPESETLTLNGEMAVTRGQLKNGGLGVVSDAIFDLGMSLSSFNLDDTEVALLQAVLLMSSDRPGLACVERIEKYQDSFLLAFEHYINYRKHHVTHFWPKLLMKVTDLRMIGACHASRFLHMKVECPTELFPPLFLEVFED

As for `CCOC(=O)NCCOc1ccc(Oc2ccccc2)cc1`, the max response in assay [1] is -16.1%; in assay [7], -0.313% (inactive); in assay [8] it was -19.4% (inactive). Besides, the Potency entry in assay [2], in assay [4], in [5] and in assay [9] was “inactive” in each case. In addition, in assay [3], the result was inactive. Moreover, the activation in assay [6] is 5.93% (inactive).
Take `CCCCCCC(C)(C)S`: the result in assay [3] and in assay [17] was inactive. Besides, the max response in [10] is -19.5%; in [12] it was -14.4%; in assay [13], 4.42% (inactive); in assay [7] it was -1.64% (inactive); in [8], -9.96% (inactive); in assay [15], -17.8% (inactive). Also, the max response in assay [16] is -1.98% (inactive). Also, the Potency entry in assay [11], in [5], in assay [14] and in [9] was “inactive” in each case. Moreover, in assay [6], the activation was -1.46% (inactive).
With `CCCCCCCCCCCCO`, the max response in assay [1] is 3.59%; in assay [10], -12.2%; in assay [12], -2.04%; in assay [13], 8.28% (inactive); in assay [7], -0.593% (inactive); in assay [8], -4.36% (inactive). Also, the max response in assay [15] was -11.9% (inactive); in assay [16], 1.35% (inactive). For the same compound, the Potency result in assay [2], in [4], in assay [11], in assay [5], in assay [14] and in assay [9] was “inactive” each time. The result in assay [3] and in [17] was inactive. The activity change % (negative = inhibition) in assay [18] was -1.52% (inactive). The activation is -3.58% (inactive) in assay [19] and 2.81% (inactive) in assay [6].
For the compound `O=C(O)CCCCCCC(=O)O`, the outcome in assay [3] and in [17] was inactive. In addition, the Potency entry in assay [4], in assay [11], in [5], in [14] and in [9] was “inactive” throughout. The max response in [10] was 5.03%; in assay [12], -8.49%; in assay [13], 2.98% (inactive); in assay [7] it was -2.36% (inactive); in [8], -7.95% (inactive); in [15] it was -8.35% (inactive). In addition, the max response in assay [16] is -0.548% (inactive). Further, the activation was -5.91% (inactive) in [19] and -0.962% (inactive) in assay [6].
Regarding `CC(C)C[C@H](NC(=O)OCC1c2ccccc2-c2ccccc21)C(=O)O`, the max response in [1] was 59%; in assay [7], 11.8% (inactive); in assay [8] it was -7.25% (inactive); in assay [15], -22.2% (inactive). The Potency entry in [2], in assay [5] and in assay [9] was “inactive” throughout. Moreover, the activity change % (negative = inhibition) in assay [18] is -4.45% (inactive). In [19], the activation is -3.17% (inactive).
For `C1=C/CC/C=C/CC/C=C/CC/1`, the max response is 18.8% in [1]; 5.63% in [12]; -14.4% (inactive) in assay [13]; 0.0417% (inactive) in [7]; -8.56% (inactive) in assay [8]; -8.62% (inactive) in [15]. In addition, in assay [16], the max response is 13.1% (inactive). For the same compound, the Potency entry in assay [2], in [4], in [5], in assay [14] and in assay [9] was “inactive” throughout. In addition, the result in assay [3] and in [17] was inactive. Moreover, the activity change % (negative = inhibition) in assay [18] is 0.305% (inactive). Further, in [19], the activation is -6.28% (inactive).
Regarding `COC(=O)CCSCCC(=O)OC`, the max response was 13.2% in assay [1]; -8.85% in assay [12]; -2.91% (inactive) in [13]; -1.49% (inactive) in assay [7]; 1.34% (inactive) in assay [8]; -5.77% (inactive) in assay [15]. In assay [16], the max response is 0.101% (inactive). The Potency entry in [2], in [5], in assay [14] and in [9] was “inactive” throughout. For the same compound, the compound was classed as inactive in assay [17].
